# Compound activity as filed in PubChem.
# Sampled rows, rich in hits. Any-hit rate of the full collection: about 4%.
# D1 ag: human D1 receptor agonism | HEK293 T-REx D1 cells, calcium flux, agonist mode | P21728 | AID 504660 | activation, % at 2 µM | actives 1% (n = 360,000); in the data active = activation above about 30%
# Target sequence (P21728 whole entry, looked up): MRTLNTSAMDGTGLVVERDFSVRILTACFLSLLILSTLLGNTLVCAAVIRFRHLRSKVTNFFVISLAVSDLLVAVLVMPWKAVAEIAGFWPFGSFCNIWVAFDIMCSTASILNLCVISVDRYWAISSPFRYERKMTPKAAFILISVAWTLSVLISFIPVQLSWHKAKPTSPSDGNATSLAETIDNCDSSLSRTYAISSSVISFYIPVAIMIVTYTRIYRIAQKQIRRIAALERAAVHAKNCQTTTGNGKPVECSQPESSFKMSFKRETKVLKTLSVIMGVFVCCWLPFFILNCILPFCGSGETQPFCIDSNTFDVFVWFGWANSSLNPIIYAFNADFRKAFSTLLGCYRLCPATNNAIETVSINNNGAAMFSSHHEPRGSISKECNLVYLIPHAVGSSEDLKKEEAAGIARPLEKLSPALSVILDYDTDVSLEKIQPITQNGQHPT
#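 Tetracycline-induced HEK293 TREx D1 cells, force-coupled to calcium signalling, were dye-loaded with a no-wash calcium kit. Compound was pin-added after a 10 s baseline. Fluorescence was read kinetically at 1 cycle/s for 180 s, with calcium rises flagged as agonism.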
# D1 potentiator: potentiators of human D1 dopamine receptor; potentiation, % at 10 µM; HEK293 TREx D1 cells, calcium flux, dopamine EC20 potentiation; actives 0.036% (n = 360,000); P21728; AID 504651; in the data active = potentiation above about 30%
# TRHR enhancer-1: allosteric enhancers of human TRH receptor; TRHR cells, fluo-8 calcium fluorescence, EC20 TRH enhancement; enhancement, % at 2 µM; actives 0.66% (n = 360,000); in the data active = enhancement above about 30%
#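 Enhancer read-out: after compound pinning and an initial kinetic agonist-mode read, an EC20 of TRH (10 nM final) was injected and fluo-8 calcium signal (Ex 480/Em 530) followed at 1 s/cycle for 100 cycles in TRHR-expressing cells.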
# Glioma ERSR ind: ER stress response induction in glioma; U87-MG GRP78 promoter luciferase reporter, 16 h; Potency, µM, hits mostly activators; actives 0.02% (n = 420,000); AID 602332; also: series mostly up to about 76 µM; nearly all actives have a fitted effect of over 35% in size
#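 Stably transfected U87-MG glioma cells carrying a GRP78-based luciferase sensor; 16 h compound incubation. Luminescence end-point read 10 min after Bright-Glo addition at room temperature.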
# D1 antagonist: human D1 dopamine receptor antagonism; HEK293 TREx D1 cells, calcium flux, dopamine EC80; stronger effect = lower value; P21728; AID 504652; activity change, negative = inhibition, % at 10 µM; actives 3.2% (n = 360,000); in the data active = activity change below about -30%
#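 Calcium flux readout: force-coupled, inducible Hek293 Trex D1 line, cells induced overnight at 30 C with tetracycline, dye-loaded 30–90 min at RT. Antagonism scored against EC80 dopamine challenge given 180 s after compound.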
# TRHR agonist-1: TRH receptor (human) agonism; activation, % at 2 µM; TRHR cells, calcium flux fluo-8, FDSS agonist mode; actives 0.18% (n = 360,000); in the data active = activation above about 30%
#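 In this calcium-flux screen, cells bearing human TRHR are dye-loaded with fluo-8, baselined for 10 cycles, then exposed to library compounds; positive kinetic calcium responses during the agonist phase mark hits, with TRH as control.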
# TRHR enhancer-2: human TRH receptor allosteric enhancement confirmation. TRH receptor cell assay, enhancer confirmation qHTS. AID 493076. 970 tested, under 10 active. shares compounds with TRHR enhancer-1. activity change, negative = inhibition, % at 46.1 µM;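 also: compound effect scored on response to added TRH at EC20 of 10 nM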
# TRHR agonist-2: confirmation of human TRH receptor agonists | Potency, µM (doses to about 46.1 µM), hits mostly activators | actives 8% (n = 970) | shares compounds with TRHR enhancer-1 | TRHR-expressing cells, agonist activation read-out; also: nearly all actives have a fitted effect of over 75% in size
# A number is an active result; 0 = inactive; ? = inconclusive; - = no result given. Unless noted, calls follow the shape of the dose curve; as a rule, active = well fitted curve in the direction sought with a large enough effect; inconclusive = small, poorly fitted or top-dose-only effect, or another doubt; inactive = no such curve, though single readings can be large; an effect the other way counts as inactive or inconclusive.
SMILES,D1 ag,D1 potentiator,TRHR enhancer-1,Glioma ERSR ind,D1 antagonist,TRHR agonist-1,TRHR enhancer-2,TRHR agonist-2
CC1CN(Cc2ccccc2)c2nc3c(c(=O)[nH]c(=O)n3C)n2C1 (configuration not stated),0,0,0,0,0,0,-,-
CC(=O)Nc1ccc(NC(=O)CSC2=NCCS2)cc1,0,0,0,0,0,0,-,-
CCc1cc2c(cc3c(=O)n(CC(=O)N4CCCCC4)ncn32)s1,0,0,0,0,0,0,-,-
CC(CCc1ccccc1)NC(=O)Cn1cccc1C(=O)c1ccccc1 (configuration not stated),0,0,46,0,0,0,?,0
C/C(=N\NC(=O)CSc1nnc(C)s1)c1ccc(Cl)cc1,0,0,43,0,0,0,0,0
COc1ccc(O)c(C(=O)c2coc(=N)c(C(=O)Nc3ccc(SC(F)F)cc3)c2)c1,33.0,0,0,0,0,0,0,?
Cc1ccc(NC(=O)Nc2ccc(F)c(Cl)c2)cc1,0,0,0,0,-,0,-,-
O=C(Cc1c(F)cccc1Cl)NCCN1CCOCC1,0,0,0,0,0,0,-,-
COc1ccc(Nc2ccnc3ccccc23)cc1,0,0,0,0,-43,0,-,-
CCCN1C=CC(=CC=C(C#N)C#N)C=C1,128.9,0,0,0,0,41.8,0,18.4µM
C[C@@H]1CN([C@@H](C)CO)C(=O)CCCn2nncc2CO[C@H]1CN(C)C(=O)Nc1ccc(-c2cccs2)cc1,-,-,-,0,-,-,-,-
Cc1ccc(NC(=O)c2cc(S(=O)(=O)N3CCCC3)cn2C)cc1C,0,0,46.6,0,0,0,0,0
CN1CCCc2cc3c(C(F)(F)F)cc(=O)oc3nc21,53,0,0,0,0,49,0,18µM
O=C(O)c1ccccc1Sc1ccccc1S(=O)(=O)NC1CCCCC1,0,0,0,0,0,0,-,-
CCN(CC)c1nc2c(s1)C(=O)NCCC2,0,0,51,0,0,0,0,0
COc1ccc(NS(=O)(=O)c2ccc(N3CCCC3)c(NC(=S)Nc3ccc(SC(F)F)cc3)c2)cc1,0,0,64.7,0,-41.9,0,0,0
CC(=O)c1c(C)[nH]c(C(=O)COC(=O)Cc2ccccc2F)c1C,-,-,-,0,-,-,-,-
CCN(CC)S(=O)(=O)c1cccc(C(=O)N/N=C(\C)c2ccc(O)cc2O)c1,0,0,0,0,0,0,0,?
O=C(/C=C/c1ccccc1)NC(N1CCOCC1)C(Cl)(Cl)Cl (configuration not stated),0,0,45,0,-34,0,0,0
Cc1cc(NC(=O)CN2C(=O)/C(=C/c3cccc(Br)c3)SC2=S)no1,0,0,47,0,0,0,0,0
COc1ccc(NC(=O)CSc2nnc(Cn3cnc4ccccc43)n2C)cc1,0,0,0,0,0,0,-,-
O=C(CSc1ncnc2ccccc12)c1ccco1,0,0,0,0,0,0,-,-
O=C(C1CCCN(Cc2cccnc2)C1)N1CCCCC1 (configuration not stated),0,0,0,0,0,0,-,-
CCOC(=O)c1[nH]c(C)c(C(=O)N(CC)CC)c1C,0,0,52.1,0,0,0,0,0
COc1ccc(NC(=O)COc2ccc3c(c2)CCC3)cc1,0,0,42,0,0,0,0,0
SMILES,D1 ag,D1 potentiator,TRHR enhancer-1,Glioma ERSR ind,D1 antagonist,TRHR agonist-1,TRHR enhancer-2,TRHR agonist-2
C=CCN(C(=O)CSc1nc2[nH]ncc2c(=O)n1-c1ccccc1OC)c1ccccc1,0,0,0,0,0,31,0,0
COc1ccc(/C=C2\CCC(C3CCCC3)C2=O)cc1Cn1cccn1 (configuration not stated),0,0,0,0,0,0,-,-
Cc1ccccc1N1C(=O)c2cccc3c(N(C)CCO)ccc(c23)C1=O,86,0,0,0,0,41,0,18µM
CCN(CC)CCCNC(=O)CNC(=O)c1nn(-c2ccc(OC)c(OC)c2)c(=O)c2ccccc12,0,0,0,0,0,0,-,-
CCc1ccc2occ(CC(=O)Nc3ccc(C)c(C)c3)c2c1,0,0,63.1,0,0,0,0,0
Cc1oc(-c2cccc(Cl)c2)nc1CN1CCC(C(=O)NC2CC2)CC1,0,0,0,0,0,0,-,-
COCCN(Cc1cc2cccc(C)c2[nH]c1=O)C(=O)c1ccccc1,0,0,0,0,0,0,-,-
COc1ccc(NC(=O)c2ccc3ccccc3c2)cc1,0,0,54,0,0,0,0,0
N#C/C(=C\c1ccc(Cl)cc1)c1nc2ccccc2[nH]1,0,0,0,0,0,0,-,-
CCOC(=O)c1ccc(NS(=O)(=O)c2ccc(Cl)nc2)cc1,0,0,0,-,0,0,-,-
Cc1cc(NC(=O)c2ccc(Cl)cc2Cl)n(CCC#N)n1,0,0,0,0,0,0,-,-
O=C(N=Nc1c(O)[nH]c2ccccc12)c1ccc2c(c1)OCO2,0,0,0,0,0,0,-,-
O=C(/C=C/c1ccc([N+](=O)[O-])cc1)Oc1ccc(/C=N/NC(=O)c2ccncc2)cc1,0,0,0,0,0,0,-,-
Cn1c(CN2CCCC2)nc2cc(NC(=O)c3ccco3)ccc21,0,0,55,0,0,0,0,0
Cc1ccc(OCC(O)CN2CCN(CC(O)COC(C)C)CC2)c(C(C)(C)C)c1 (configuration not stated),0,0,0,0,0,0,-,-
Nc1nonc1/C(=N/O)N1CCN(CCO)CC1,0,0,88.0,0,0,0,0,0
CC(C)Cc1ccc(S(=O)(=O)Nc2cccnc2)cc1,0,0,58.5,0,0,0,0,0
CC1CCC(CC(=O)O)(C(=O)O)CC1 (configuration not stated),-,-,-,0,-,-,-,-
Cc1ccc(C)c(-n2cc(CNC(C)Cn3cncn3)c(-c3ccccc3)n2)c1 (configuration not stated),0,0,0,0,0,0,-,-
COc1ccc(CNCc2cccc3ccccc23)cc1,0,0,52,0,0,0,?,?
N#C/C(=C\c1ccc(Cl)cc1)c1n[nH]c(Cn2cncn2)n1,0,0,0,0,0,0,-,-
Cc1ccnc(NC(=O)CCC(=O)N(Cc2ccco2)C(C(=O)NC(C)C)c2ccc(F)cc2)c1 (configuration not stated),0,0,43,0,0,0,0,0
Cc1[nH]n(-c2ccccc2)c(=O)c1N=Nc1cccc(Cl)c1,0,0,0,0,0,0,-,-
CC1(C)NC(=O)N(CC(O)Cn2nnc3ccccc32)C1=O (configuration not stated),0,0,51,0,0,0,0,0
